CHX counter – counter-screen hit for Shiga toxin inhibitors, cycloheximide; max response, %; cell reporter, cycloheximide protein synthesis inhibition counterscreen; hit rate 12% among 300,000; AID 2314; in the data active = max response mostly above about 13%, no sharp cut-off; inactive = mostly below about 14%; also: read at 38.3 µM for the half of the compounds with a filed dose; 0% is about no effect
Sm TGR inh – S. mansoni TGR enzyme inhibition | hit rate 3% among 360,000 | Potency, µM (doses to about 114 µM), for the others: at the highest dose activity change, negative = inhibition, most hits filed as inhibitors | purified TGR, DTNB reduction, TNB absorbance 405 nm | Q962Y6; also: potency is read from the fitted curve at half-maximal effect; % is scaled to controls: 0 for no effect and ±100 for the full control effect; nearly all actives have a fitted effect of over 60% in size
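Kinetic colorimetric format: TGR-catalysed, NADPH-driven DTNB reduction monitored via TNB absorbance. Enzyme dispensed at 20 nM; compound exposure 15 min at room temperature before reaction start.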
Shiga inhibitor – blocks Shiga toxin action in Vero cells; Vero cells, Shiga toxin protein synthesis inhibition reporter; inhibition, % at 38.7 µM; hit rate 9.2% among 290,000; AID 2315; in the data active = inhibition mostly above about 28%, no sharp cut-off; inactive = mostly below about 43%; also: 0% is about no effect
Pf growth 96h – inhibits malaria parasite growth, 96 h; P. falciparum luciferase reporter growth, 96 h; Potency, µM (titrated, usually from 28.7 µM), inactives show at the top dose activity change, negative = inhibition, actives largely listed as inhibitors; hit rate 6.9% among 320,000; AID 504834; also: potency is read from the fitted curve at half-maximal effect; % is scaled to controls: 0 for no effect and ±100 for the full control effect
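Cell-based qHTS: luciferase-tagged P. falciparum in erythrocytes (2% hematocrit, 0.05% parasitemia final) incubated with compounds for 96 hours, 37 C, 5% CO2; luciferase detection reagent then added and luminescence measured.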
Pf growth 48h – inhibits P. falciparum growth in the first generation, 48 h; P. falciparum luciferase growth in erythrocytes, 48 h; Potency, µM (doses to about 28.7 µM), without a hit: at the top dose activity change, negative = inhibition, usual class: inhibitors; hit rate 5.9% among 310,000; also: potency is read from the fitted curve at half-maximal effect; % is scaled to controls: 0 for no effect and ±100 for the full control effect
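A one-generation exposure of luciferase-tagged malaria parasites in RPMI 1640/Albumax erythrocyte culture, 37 C and 5% CO2. Inhibition is inferred from decreased luminescence after adding detection reagent.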
NS1 inh – inhibitors of influenza NS1 protein function; Potency, µM (series often up to 46.1 µM), without a hit: at the top dose activity, positive = more growth; hit rate 0.4% among 270,000; AID 2326; calls by dose curve; also: potency is read from the fitted curve at half-maximal effect; actives are rising curves; nearly all actives have a fitted effect of over 50% in size
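A cell-based growth assay was used: compounds that relieve NS1-induced slow growth of budding yeast raise OD600. Assay medium was yeast nitrogen base with ammonium sulphate and -URA supplement, pH 6.0, with 2% galactose.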
* = called active by the depositor. In the library only some 21% were active in any assay of this set; here they are far more common. Unless noted, calls follow the shape of the dose curve; as a rule, active = well fitted curve in the direction sought with a large enough effect; inconclusive = small, poorly fitted or top-dose-only effect, or another doubt; inactive = no such curve, though single readings can be large; an effect the other way counts as inactive or inconclusive.

What do the screens show for `O=C(NO)c1ccccc1O`?
CHX counter: -3.1; Sm TGR inh: inconclusive; Shiga inhibitor: 13.7; Pf growth 96h: -17.2%; Pf growth 48h: inconclusive; NS1 inh: 5.8%

What do the screens show for `O=c1cc(-c2cccc(F)c2)[nH]c2ccccc12`?
CHX counter: 4.6; Sm TGR inh: -7.5%; Shiga inhibitor: -21.8; Pf growth 96h: inconclusive; Pf growth 48h: inconclusive; NS1 inh: -5.0%

How did CC(=O)NC1C(Oc2ccc3c(C)cc(=O)oc3c2)OC(COC(C)=O)C(OC(C)=O)C1OC(C)=O (stereo unspecified) do in these assays?
CHX counter: 15.9; Sm TGR inh: -3.3%; Shiga inhibitor: 19.1; Pf growth 96h: -11.7%; Pf growth 48h: 20.6%

How did CC(C)(C)C1CCC(=NNC(=O)CN(c2ccccc2)S(C)(=O)=O)CC1 (stereo unspecified) do in these assays?
CHX counter: 43.0*; Sm TGR inh: 9.0%; Shiga inhibitor: 89.9*; Pf growth 96h: 1.5%; Pf growth 48h: 6.3%; NS1 inh: 8.2%

How did CCOC(=O)N1CCN(C(=O)c2ccc(Cn3c(=S)[nH]c4cc(C(=O)OC)ccc4c3=O)cc2)CC1 do in these assays?
CHX counter: 0.3; Sm TGR inh: 0.0%; Shiga inhibitor: -5.4; Pf growth 96h: inconclusive; Pf growth 48h: inconclusive; NS1 inh: 6.0%

What do the screens show for `CCOC(=O)C1=NN(C(=O)Cc2ccccc2)C(O)(C(C)(C)C)C1` (stereo unspecified)?
CHX counter: -2.2; Sm TGR inh: 12.1%; Shiga inhibitor: 1.4; Pf growth 96h: 228.4%; Pf growth 48h: 7.5%; NS1 inh: -3.7%

Results for O=C(CSc1nnc(-c2ccc(Cl)cc2)n1Cc1ccco1)Nc1ccc2c(c1)OCCO2 ?
CHX counter: 10.6; Sm TGR inh: 25.1µM*; Shiga inhibitor: 3.7; Pf growth 96h: inconclusive; Pf growth 48h: inconclusive; NS1 inh: -38.0%

Results for Cc1ccc2nc(-c3cccc(NC(=O)c4cccc5ccccc45)c3)oc2c1 ?
Sm TGR inh: 10.7%

How did CC1CCN(C(=O)COC(=O)c2ccc(Br)o2)CC1 do in these assays?
CHX counter: 66.6*; Sm TGR inh: 3.8%; Shiga inhibitor: 93.8*; Pf growth 96h: 2.0%; NS1 inh: -5.7%

What do the screens show for `O=C(Nc1ccccn1)c1cc2ccccc2cc1O`?
CHX counter: 30.6*; Sm TGR inh: 5.0%; Shiga inhibitor: 95.7*; Pf growth 96h: -18.8%; Pf growth 48h: 16.9%; NS1 inh: -6.2%

Results for Cc1cc(C)c2c(c1)c1nnc(SCCN3CCCCC3)nc1n2C ?
CHX counter: 1.0; Sm TGR inh: -1.0%; Shiga inhibitor: -4.9; Pf growth 96h: inconclusive; Pf growth 48h: inconclusive; NS1 inh: -1.6%

What do the screens show for `Cc1cccc(-n2ncc3c(NC4CCCC4)ncnc32)c1`?
Sm TGR inh: 8.3%

How did Cc1cc(NC(=O)c2cccs2)no1 do in these assays?
CHX counter: 32.5*; Sm TGR inh: 16.7%; Shiga inhibitor: 57.1*; Pf growth 96h: 125.8%; Pf growth 48h: 88.1%; NS1 inh: 3.7%

How did COc1ccc(/C=N/Nc2ncccc2[N+](=O)[O-])c(OC)c1 do in these assays?
CHX counter: 11.7; Sm TGR inh: 2.8%; Shiga inhibitor: 50.9*; Pf growth 96h: -10.6%; Pf growth 48h: 348.7%

How did Cc1nn(-c2ccc(F)cc2)c(C)c1CN1CCN(CCC(C)C)C(CCO)C1 (stereo unspecified) do in these assays?
CHX counter: -3.1; Sm TGR inh: 0.6%; Shiga inhibitor: 8.9; Pf growth 96h: inconclusive; Pf growth 48h: -5.6%; NS1 inh: -1.0%

How did COc1ccc(CCNC(=O)CSc2nnc(CNC(=O)c3c(F)cccc3Cl)o2)cc1OC do in these assays?
CHX counter: -3.5; Sm TGR inh: -5.8%; Shiga inhibitor: -3.3; Pf growth 96h: -20.5%; Pf growth 48h: 4.7%; NS1 inh: 8.3%

Results for CN(c1ccccc1)S(=O)(=O)c1cc(C(=O)NCCCn2ccnc2)ccc1Cl ?
Sm TGR inh: -8.9%; Pf growth 96h: -28.7%; Pf growth 48h: inconclusive
